Laboratory results as given in ChEMBL document CHEMBL2218924, “A broad activity screen in support of a chemogenomic map for kinase signalling research and drug discovery” (Biochem J, 2013).

Legend:
[1] = molecular target: T1, 3-phosphoinositide-dependent protein kinase 1 (Homo sapiens) (UniProt O15530); conditions: at 1 µM
T1 sequence (whole entry): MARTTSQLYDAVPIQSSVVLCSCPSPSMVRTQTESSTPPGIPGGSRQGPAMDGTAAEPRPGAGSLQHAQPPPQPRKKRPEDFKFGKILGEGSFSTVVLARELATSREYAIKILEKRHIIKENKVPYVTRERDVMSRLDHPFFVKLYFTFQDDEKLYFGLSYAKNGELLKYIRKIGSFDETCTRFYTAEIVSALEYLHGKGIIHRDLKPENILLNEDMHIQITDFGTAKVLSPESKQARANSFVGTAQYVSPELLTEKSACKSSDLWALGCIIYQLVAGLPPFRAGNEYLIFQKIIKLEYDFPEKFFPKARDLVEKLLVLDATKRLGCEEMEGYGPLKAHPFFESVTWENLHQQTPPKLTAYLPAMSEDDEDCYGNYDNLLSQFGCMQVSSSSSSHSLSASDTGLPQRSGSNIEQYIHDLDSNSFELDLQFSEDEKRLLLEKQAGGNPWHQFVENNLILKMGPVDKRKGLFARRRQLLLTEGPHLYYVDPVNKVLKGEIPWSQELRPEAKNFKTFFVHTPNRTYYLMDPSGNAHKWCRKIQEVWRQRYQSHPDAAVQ

[2] = molecular target: T1, 3-phosphoinositide-dependent protein kinase 1 (Homo sapiens); conditions: at 10 µM
[3] = molecular target: Platelet-derived growth factor receptor alpha (Homo sapiens) (UniProt P16234); conditions: at 10 µM
[4] = molecular target: cAMP-dependent protein kinase catalytic subunit alpha (Homo sapiens) (UniProt P17612); conditions: at 1 µM
[5] = molecular target: cAMP-dependent protein kinase catalytic subunit alpha (Homo sapiens) (UniProt P17612); conditions: at 10 µM
[6] = molecular target: RAC-gamma serine/threonine-protein kinase (Homo sapiens) (UniProt Q9Y243); conditions: at 1 µM
[7] = molecular target: RAC-gamma serine/threonine-protein kinase (Homo sapiens) (UniProt Q9Y243); conditions: at 10 µM
[8] = molecular target: Protein kinase C beta type (Homo sapiens) (UniProt P05771); conditions: at 1 µM
[9] = molecular target: Protein kinase C beta type (Homo sapiens) (UniProt P05771); conditions: at 10 µM
[10] = molecular target: Protein kinase C beta type (Homo sapiens) (UniProt P05771); conditions: at 1 µM; remark: listed apart in the source
[11] = molecular target: Protein kinase C beta type (Homo sapiens) (UniProt P05771); conditions: at 10 µM; remark: listed apart in the source
[12] = molecular target: Protein kinase C gamma type (Homo sapiens) (UniProt P05129); conditions: at 1 µM
[13] = molecular target: RAC-alpha serine/threonine-protein kinase (Homo sapiens) (UniProt P31749); conditions: at 1 µM
[14] = molecular target: RAC-alpha serine/threonine-protein kinase (Homo sapiens) (UniProt P31749); conditions: at 10 µM
[15] = molecular target: Protein kinase C alpha type (Homo sapiens) (UniProt P17252); conditions: at 1 µM
[16] = molecular target: Protein kinase C alpha type (Homo sapiens) (UniProt P17252); conditions: at 10 µM
[17] = molecular target: Protein kinase C delta type (Homo sapiens) (UniProt Q05655); conditions: at 1 µM
[18] = molecular target: Platelet-derived growth factor receptor beta (Homo sapiens) (UniProt P09619); conditions: at 1 µM
[19] = molecular target: Platelet-derived growth factor receptor beta (Homo sapiens) (UniProt P09619); conditions: at 10 µM
[20] = molecular target: Protein kinase C gamma type (Homo sapiens) (UniProt P05129); conditions: at 10 µM

Sequence of Protein kinase C beta type (Homo sapiens) (P05771 2-671 limits assumed): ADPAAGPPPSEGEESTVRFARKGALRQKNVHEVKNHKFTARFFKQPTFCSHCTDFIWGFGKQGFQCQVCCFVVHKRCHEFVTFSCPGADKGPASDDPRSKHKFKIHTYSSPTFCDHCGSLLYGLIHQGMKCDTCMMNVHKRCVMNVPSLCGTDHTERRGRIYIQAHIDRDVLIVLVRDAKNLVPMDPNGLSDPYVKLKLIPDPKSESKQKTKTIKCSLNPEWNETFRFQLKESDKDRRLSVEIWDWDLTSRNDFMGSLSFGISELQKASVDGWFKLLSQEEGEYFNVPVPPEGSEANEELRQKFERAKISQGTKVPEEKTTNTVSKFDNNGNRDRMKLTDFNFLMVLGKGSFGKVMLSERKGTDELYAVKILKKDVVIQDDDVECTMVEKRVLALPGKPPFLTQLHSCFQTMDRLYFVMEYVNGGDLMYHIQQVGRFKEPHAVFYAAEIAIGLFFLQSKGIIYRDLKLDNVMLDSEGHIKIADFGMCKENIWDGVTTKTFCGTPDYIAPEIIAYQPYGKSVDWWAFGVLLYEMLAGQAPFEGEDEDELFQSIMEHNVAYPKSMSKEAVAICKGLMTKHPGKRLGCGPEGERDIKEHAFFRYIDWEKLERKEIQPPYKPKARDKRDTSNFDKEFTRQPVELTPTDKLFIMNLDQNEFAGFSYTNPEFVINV
Sequence of RAC-alpha serine/threonine-protein kinase (Homo sapiens) (P31749 whole entry): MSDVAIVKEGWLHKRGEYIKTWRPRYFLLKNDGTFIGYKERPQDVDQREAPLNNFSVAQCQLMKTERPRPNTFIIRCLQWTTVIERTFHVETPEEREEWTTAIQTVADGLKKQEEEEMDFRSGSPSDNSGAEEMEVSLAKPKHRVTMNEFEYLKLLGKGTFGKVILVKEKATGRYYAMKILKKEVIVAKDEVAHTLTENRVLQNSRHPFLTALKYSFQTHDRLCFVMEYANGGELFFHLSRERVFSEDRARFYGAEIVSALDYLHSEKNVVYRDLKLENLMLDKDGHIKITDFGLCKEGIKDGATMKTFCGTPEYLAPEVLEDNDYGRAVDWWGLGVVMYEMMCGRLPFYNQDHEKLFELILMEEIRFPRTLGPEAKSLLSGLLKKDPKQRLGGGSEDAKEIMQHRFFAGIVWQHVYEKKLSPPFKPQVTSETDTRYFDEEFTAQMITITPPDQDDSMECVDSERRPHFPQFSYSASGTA
Sequence of RAC-gamma serine/threonine-protein kinase (Homo sapiens) (Q9Y243 whole entry): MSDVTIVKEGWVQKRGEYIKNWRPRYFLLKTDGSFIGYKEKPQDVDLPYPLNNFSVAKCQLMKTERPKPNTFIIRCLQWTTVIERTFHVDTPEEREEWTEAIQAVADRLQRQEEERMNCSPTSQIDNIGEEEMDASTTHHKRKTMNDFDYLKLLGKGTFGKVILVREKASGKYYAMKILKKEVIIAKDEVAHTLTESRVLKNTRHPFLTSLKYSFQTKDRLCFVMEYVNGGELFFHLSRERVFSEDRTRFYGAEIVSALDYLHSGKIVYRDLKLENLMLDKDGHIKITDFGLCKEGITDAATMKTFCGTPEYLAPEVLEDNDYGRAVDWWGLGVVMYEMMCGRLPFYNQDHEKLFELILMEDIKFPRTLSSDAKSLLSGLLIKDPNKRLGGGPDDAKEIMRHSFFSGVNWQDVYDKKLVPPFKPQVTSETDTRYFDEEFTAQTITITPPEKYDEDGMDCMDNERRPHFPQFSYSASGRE
Sequence of Protein kinase C delta type (Homo sapiens) (Q05655 whole entry, looked up): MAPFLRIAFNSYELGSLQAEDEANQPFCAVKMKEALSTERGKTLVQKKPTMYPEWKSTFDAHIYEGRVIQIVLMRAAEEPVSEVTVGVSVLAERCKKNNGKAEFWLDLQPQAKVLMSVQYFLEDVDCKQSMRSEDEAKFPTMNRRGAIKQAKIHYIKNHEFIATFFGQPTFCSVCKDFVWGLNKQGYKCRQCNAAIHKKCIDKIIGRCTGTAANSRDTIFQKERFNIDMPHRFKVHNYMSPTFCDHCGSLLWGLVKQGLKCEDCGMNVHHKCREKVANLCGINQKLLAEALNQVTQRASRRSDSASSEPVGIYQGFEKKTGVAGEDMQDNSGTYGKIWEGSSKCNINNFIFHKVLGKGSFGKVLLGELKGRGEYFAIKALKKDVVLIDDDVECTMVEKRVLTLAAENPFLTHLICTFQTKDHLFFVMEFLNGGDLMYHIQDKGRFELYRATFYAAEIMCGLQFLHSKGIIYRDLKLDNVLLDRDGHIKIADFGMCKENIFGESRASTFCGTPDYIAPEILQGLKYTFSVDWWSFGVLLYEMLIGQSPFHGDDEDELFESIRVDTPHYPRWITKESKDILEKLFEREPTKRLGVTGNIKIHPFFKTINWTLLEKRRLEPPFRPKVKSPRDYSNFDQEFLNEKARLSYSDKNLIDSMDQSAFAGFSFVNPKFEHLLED
Sequence of Platelet-derived growth factor receptor alpha (Homo sapiens) (P16234 whole entry): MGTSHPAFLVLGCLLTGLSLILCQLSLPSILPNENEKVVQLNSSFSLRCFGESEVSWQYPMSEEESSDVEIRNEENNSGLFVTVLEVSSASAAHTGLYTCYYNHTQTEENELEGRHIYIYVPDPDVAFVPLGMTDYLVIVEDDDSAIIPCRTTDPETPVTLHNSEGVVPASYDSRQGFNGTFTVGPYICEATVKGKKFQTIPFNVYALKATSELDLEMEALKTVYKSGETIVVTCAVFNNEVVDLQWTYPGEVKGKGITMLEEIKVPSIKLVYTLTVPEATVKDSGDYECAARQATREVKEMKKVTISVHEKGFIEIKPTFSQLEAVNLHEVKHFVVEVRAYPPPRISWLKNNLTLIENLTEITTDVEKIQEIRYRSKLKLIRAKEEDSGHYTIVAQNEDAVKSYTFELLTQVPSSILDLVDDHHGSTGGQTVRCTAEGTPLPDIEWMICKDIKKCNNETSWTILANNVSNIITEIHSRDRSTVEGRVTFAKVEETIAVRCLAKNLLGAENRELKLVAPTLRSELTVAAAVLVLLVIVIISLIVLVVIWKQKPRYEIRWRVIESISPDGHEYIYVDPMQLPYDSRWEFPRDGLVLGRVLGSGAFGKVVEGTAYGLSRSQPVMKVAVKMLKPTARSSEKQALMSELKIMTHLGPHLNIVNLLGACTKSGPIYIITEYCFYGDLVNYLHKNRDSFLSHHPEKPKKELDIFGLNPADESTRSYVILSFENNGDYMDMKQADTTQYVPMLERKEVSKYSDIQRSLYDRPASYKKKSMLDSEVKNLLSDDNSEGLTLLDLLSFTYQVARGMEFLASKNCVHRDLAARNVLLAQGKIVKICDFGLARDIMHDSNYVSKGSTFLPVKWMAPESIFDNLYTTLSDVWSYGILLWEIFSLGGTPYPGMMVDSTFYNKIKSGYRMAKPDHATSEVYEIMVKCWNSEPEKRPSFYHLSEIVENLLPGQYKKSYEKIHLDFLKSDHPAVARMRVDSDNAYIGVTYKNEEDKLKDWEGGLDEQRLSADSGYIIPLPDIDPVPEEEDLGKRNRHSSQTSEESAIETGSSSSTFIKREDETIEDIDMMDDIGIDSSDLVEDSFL

## CN[C@@H]1C[C@H]2O[C@@](C)([C@@H]1OC)n1c3ccccc3c3c4c(c5c6ccccc6n2c5c31)C(=O)NC4
[1]
  residual activity: 1%
[2]
  residual activity: 0%

## COc1cc(OC)c(/C=C2\C(=O)Nc3ccccc32)c(OC)c1
[3]
  residual activity: 69%
[4]
  residual activity: 100%
[5]
  residual activity: 91%
[6]
  residual activity: 103%
[7]
  residual activity: 80%
[8]
  residual activity: 105%
[9]
  residual activity: 103%
[10]
  residual activity: 103%
[11]
  residual activity: 101%
[12]
  residual activity: 98%

## COc1ccc2c(c[n+](C)c3c4cc5c(cc4ccc23)OCO5)c1OC
[4]
  residual activity: 98%
[5]
  residual activity: 73%
[13]
  residual activity: 98%
[14]
  residual activity: 110%
[6]
  residual activity: 82%
[7]
  residual activity: 63%
[15]
  residual activity: 110%
[16]
  residual activity: 100%
[10]
  residual activity: 87%

## COc1ccc2c(c1)/C(=C/c1cnc[nH]1)C(=O)N2
[3]
  residual activity: 82%
[1]
  residual activity: 76%
[2]
  residual activity: 20%
[17]
  residual activity: 96%

## c1cc(-c2cnn3cc(-c4ccc(OCCN5CCCCC5)cc4)cnc23)ccn1
[3]
  residual activity: 3%
[18]
  residual activity: 27%
[19]
  residual activity: 4%
[2]
  residual activity: 84%
[4]
  residual activity: 71%
[5]
  residual activity: 32%
[8]
  residual activity: 118%
[9]
  residual activity: 104%

## O=[N+]([O-])/C=C/c1ccc2c(c1)OCO2
[3]
  residual activity: 105%
[18]
  residual activity: 94%
[19]
  residual activity: 97%
[1]
  residual activity: 106%
[2]
  residual activity: 96%
[4]
  residual activity: 124%
[13]
  residual activity: 100%
[14]
  residual activity: 110%
[6]
  residual activity: 125%
[7]
  residual activity: 106%
[15]
  residual activity: 111%
[16]
  residual activity: 111%
[8]
  residual activity: 113%
[11]
  residual activity: 106%
[12]
  residual activity: 103%
[20]
  residual activity: 67%
[17]
  residual activity: 99%

## CC#CC(=O)Nc1cc2c(Nc3ccc(F)c(Cl)c3)ncnc2cn1
[13]
  residual activity: 101%
[14]
  residual activity: 107%

## CC(C)[C@H](CO)Nc1nc(Nc2cccc(Cl)c2)c2ncn(C(C)C)c2n1
[2]
  residual activity: 97%
[7]
  residual activity: 84%
[10]
  residual activity: 120%
[11]
  residual activity: 96%
[12]
  residual activity: 102%
[20]
  residual activity: 101%

## C[S+]([O-])c1ccc(-c2nc(-c3ccc(F)cc3)c(-c3ccncc3)[nH]2)cc1 (stereo not given)
[3]
  residual activity: 108%
[18]
  residual activity: 120%
[19]
  residual activity: 120%
[1]
  residual activity: 117%
[2]
  residual activity: 107%
[4]
  residual activity: 105%
[13]
  residual activity: 102%
[14]
  residual activity: 105%
[6]
  residual activity: 117%
[7]
  residual activity: 75%
[15]
  residual activity: 107%
[16]
  residual activity: 90%
[8]
  residual activity: 101%
[9]
  residual activity: 70%
[10]
  residual activity: 104%
[11]
  residual activity: 75%
[12]
  residual activity: 104%
[20]
  residual activity: 103%
[17]
  residual activity: 105%

## Nc1ncnc2c1cnn2-c1ccccc1
[13]
  residual activity: 96%
[14]
  residual activity: 96%

## c1ccc(-c2n[nH]cc2-c2ccnc3ccccc23)nc1
[13]
  residual activity: 96%

## O=C1c2ccccc2-c2nc3nnnn3nc21
[3]
  residual activity: 111%
[18]
  residual activity: 120%
[19]
  residual activity: 111%
[1]
  residual activity: 121%
[2]
  residual activity: 116%
[13]
  residual activity: 103%
[14]
  residual activity: 112%
[6]
  residual activity: 117%
[7]
  residual activity: 100%
[10]
  residual activity: 101%
